The values that follow come from PubChem BioAssay (NCI).

Among the test systems are HCT-15 colon; HT29 colon; SNB-75 CNS; SNB-19 CNS; U251 CNS; PC-3 prostate; SK-MEL-5 melanoma; UACC-62 melanoma; LOX IMVI melanoma; SK-MEL-28 melanoma; EKVX NSCLC; SN12C renal; UO-31 renal; TK-10 renal; CAKI-1 renal; A498 renal; CCRF-CEM leukemia; MOLT-4 leukemia; ACHN renal.
Common to all, as to assay: NCI-60 one-dose screen, 48 h (100 = growth as untreated, 0 = no growth, -100 = all killed)
Details in all cases: 10 µM unless noted

This is part of a sample that, as a whole, favours compounds with a hit. Of some 83,000 tested, about 20% had one in any assay.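 Growth was measured after 48 h exposure to one concentration of compound in 96-well plates. Values under 10 count as active.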 Values without a mark were called inactive. Calls of active or inactive are those of the source.

Regarding `O=C(Cn1cncn1)Nc1ccc(-c2nc3ccccc3s2)cc1`, the growth was 101% with HCT-15 colon; 105% in the test on HT29 colon; 92.1% with SNB-75 CNS; 93% with SNB-19 CNS; 90% with U251 CNS; 85.8% with PC-3 prostate. The growth with SK-MEL-5 melanoma is 86.7%; in the test on UACC-62 melanoma it was 95.2%; in the test on LOX IMVI melanoma it was 99.3%; with SK-MEL-28 melanoma, 111%; with EKVX NSCLC it was 90.2%; in the test with SN12C renal, 95.1%. The growth is 76.9% in the test with UO-31 renal; 106% in the test on TK-10 renal; 93.8% in the test with CAKI-1 renal; 88.4% with A498 renal; 105% with CCRF-CEM leukemia; 91.9% with MOLT-4 leukemia.

For `Cn1ccnc1C(=O)/C=C/c1ccc(CC(=O)Nc2ccc(Br)cc2)cc1`, the growth with HCT-15 colon is 5.5% (active); in the test on HT29 colon it was 0.238% (active); with SNB-75 CNS it was 8.2% (active); with SNB-19 CNS, 11.4%; in the test with U251 CNS, 5.83% (active); in the test with PC-3 prostate it was 23%. In addition, the growth in the test with SK-MEL-5 melanoma was 62.9%; in the test with UACC-62 melanoma, 33%; in the test with LOX IMVI melanoma it was 7.81% (active); in the test with SK-MEL-28 melanoma it was 92.3%; in the test with EKVX NSCLC, 22.6%; in the test with SN12C renal, 1.07% (active). Moreover, the growth in the test with UO-31 renal was 22.7%; in the test with TK-10 renal, 49.5%; in the test with ACHN renal, 40.3%; with CCRF-CEM leukemia, 11.9%; in the test on MOLT-4 leukemia, 2.44% (active).

`COc1ccc(Br)cc1NC(=O)Nc1cccc2c1ccn2Cc1ccnc(N)c1`: the growth in the test on HCT-15 colon was 1.92% (active); with HT29 colon, -40.6% (active); with SNB-75 CNS, 26.7%; with SNB-19 CNS, 37.3%; in the test on U251 CNS, 13.9%; in the test on PC-3 prostate it was 17.3%. Moreover, the growth with SK-MEL-5 melanoma is 23.5%; in the test on UACC-62 melanoma it was 29%; in the test on LOX IMVI melanoma it was -68% (active); in the test with SK-MEL-28 melanoma, 53.3%; in the test with EKVX NSCLC, 31.3%; in the test with SN12C renal it was 40.9%. Moreover, the growth was 9.39% (active) in the test with UO-31 renal; 22.1% with TK-10 renal; 24.1% with ACHN renal; 15% in the test with CAKI-1 renal; 27.3% in the test on CCRF-CEM leukemia; 8.16% (active) with MOLT-4 leukemia.

For the compound `Cc1ccc(NC(=O)c2ccc(CN3CC[C@H](N(C)C)C3)c(C(F)(F)F)c2)cc1Nc1nccc(-c2cncnc2)n1`, the growth in the test on HCT-15 colon was 8.37% (active); with HT29 colon, -47.3% (active); in the test with SNB-75 CNS, -85.9% (active); in the test with SNB-19 CNS, 19.6%; in the test on U251 CNS it was -36% (active); with PC-3 prostate, 10.9%. The growth in the test with SK-MEL-5 melanoma is -96.6% (active); in the test with UACC-62 melanoma, -63.5% (active); in the test on LOX IMVI melanoma, -72.7% (active); in the test on SK-MEL-28 melanoma, -77.8% (active); in the test on EKVX NSCLC, 15.3%; in the test with SN12C renal, -32.6% (active). In addition, the growth in the test on UO-31 renal was -61.3% (active); in the test with TK-10 renal it was -30.1% (active); in the test on ACHN renal it was 1.22% (active); with A498 renal, -59.9% (active); in the test on CCRF-CEM leukemia it was 4.61% (active); in the test on MOLT-4 leukemia it was -4.64% (active).

Take `O=C(Nc1cccc([N+](=O)[O-])c1)c1ccc(Cl)c(Cl)c1`: the growth in the test on HCT-15 colon is 93.2%; with HT29 colon it was 78.3%; in the test with SNB-75 CNS, -2.87% (active); with SNB-19 CNS, 53.5%; in the test with U251 CNS, 62.4%; in the test with PC-3 prostate it was 60.7%. Also, the growth in the test with SK-MEL-5 melanoma was 89.4%; in the test on UACC-62 melanoma, 74.4%; in the test with LOX IMVI melanoma it was 63.6%; in the test on SK-MEL-28 melanoma, 53.5%; in the test on EKVX NSCLC, 66.4%; in the test with SN12C renal, 67.9%. Besides, the growth with UO-31 renal is 95.4%; in the test on TK-10 renal it was 49.9%; with ACHN renal it was 49.8%; in the test on CAKI-1 renal, 86.4%; in the test with CCRF-CEM leukemia it was 82.7%; with MOLT-4 leukemia, 85.9%.

In the case of `COCCOc1cnc2ccn([C@H](C)c3nnc4c(F)cc(-c5cnn(C)c5)cn34)c(=O)c2c1`, the growth in the test on HCT-15 colon is 95.5%; in the test on HT29 colon, 104%; with SNB-75 CNS it was 93.2%; with SNB-19 CNS, 73.9%; in the test with U251 CNS it was 92.2%; in the test with PC-3 prostate, 78.7%. Moreover, the growth in the test with SK-MEL-5 melanoma was 47.5%; in the test on UACC-62 melanoma, 20.7%; with LOX IMVI melanoma it was 61.5%; in the test on SK-MEL-28 melanoma, 44%; with EKVX NSCLC, 96%; with SN12C renal, 86.3%. For the same compound, the growth was 60% in the test with UO-31 renal; 105% with TK-10 renal; 80.3% in the test on ACHN renal; 65.2% in the test on CAKI-1 renal; 70.6% in the test with CCRF-CEM leukemia; 78.7% in the test on MOLT-4 leukemia.

For the compound `CC1(COc2ccc3c(c2)ncn3-c2ccc3cccc(N4CCC(N)CC4)c3n2)COC1`, the growth is 10.5% with HCT-15 colon; 0% (active) with HT29 colon; 14.4% in the test with SNB-75 CNS; 7.04% (active) in the test with SNB-19 CNS; -36.4% (active) with U251 CNS; 30.2% in the test on PC-3 prostate. The growth in the test on SK-MEL-5 melanoma is -13.8% (active); in the test on UACC-62 melanoma it was 99.3%; in the test on LOX IMVI melanoma, -57.2% (active); with SK-MEL-28 melanoma, 15.2%; in the test on EKVX NSCLC it was 34.6%; in the test on SN12C renal, 32.4%. For the same compound, the growth is -3.3% (active) in the test on UO-31 renal; 32% in the test on TK-10 renal; 2.83% (active) with ACHN renal; 22.9% with CAKI-1 renal; 2.15% (active) with CCRF-CEM leukemia; -4.11% (active) with MOLT-4 leukemia.

As for `O=C(CNc1nc(-c2ccc(Cl)cc2)cs1)Nc1ccc(-c2nc3ccccc3s2)cc1`, the growth in the test on HCT-15 colon was 110%; with HT29 colon, 108%; with SNB-75 CNS, 77.8%; in the test with SNB-19 CNS it was 98.2%; in the test on U251 CNS, 91.6%; with PC-3 prostate, 90.7%. Besides, the growth is 87.7% in the test on SK-MEL-5 melanoma; 91.9% in the test on UACC-62 melanoma; 95.6% in the test on LOX IMVI melanoma; 111% in the test on SK-MEL-28 melanoma; 102% with EKVX NSCLC; 101% in the test with SN12C renal. For the same compound, the growth with UO-31 renal was 75%; in the test with TK-10 renal, 66.5%; in the test with ACHN renal it was 105%; with A498 renal it was 102%; with CCRF-CEM leukemia, 93%; in the test on MOLT-4 leukemia it was 92.7%.
